# Experimental data taken from ChEMBL document CHEMBL3988442, “University of Dundee, Small-Polar-MMV Screening Library” (2021).
# Hit rate of the full screen: of about 53,000 compounds, about 900 (1.7%) showed an effect of 50% or more. The sample as a whole holds a higher share of strong results than the screen did.
# Tested on: Mycobacterium tuberculosis
# Test: Cornell - Phenotypic assay to identify agents that inhibit growth of Mycobacterium tuberculosis
# Format: functional
# Design: scale not given: direction of the effect not stated beside the values
# Details: 10 mM as filed; unlikely as a test dose
row,SMILES,Percent Effect [%]
1,CC(=O)N1CCCN(C(=O)NCCNc2cnccn2)CC1,8.364
2,Cc1noc(C)c1S(=O)(=O)N1CCc2nc(C3CCNCC3)ncc2C1.Cl,6.846
3,O=C(NCC(O)c1ccoc1)Nc1cccs1 (stereo not given),104.6
4,COc1ccc(CCN(C)C(=O)c2cc(C(C)=O)c[nH]2)cc1OC,-7.568
5,CN(CCCOc1ccccc1)Cc1nc2c(cnn2C)c(=O)[nH]1,27.35
6,O=C(Nc1nc2c(s1)CN(S(=O)(=O)C1CC1)CC2)c1ccc(Cl)s1,7.24
7,Cc1nnsc1C(=O)NCc1nn(C2CCCC2)c2c1CCCC2,22.48
8,Cn1nnnc1SC1CCc2ccccc2NC1=O (stereo not given),4.345
9,c1cncc(CNCCc2cccs2)c1,34.29
10,Cc1ccc(-c2cc(N)c(=O)n(CC(=O)NCC3CCCCC3)n2)s1,31.53
11,CC(NC(=O)c1cc(-c2cccc(Cl)c2)no1)C(=O)N1CCCC1 (stereo not given),1.351
12,O=C(CN1CCc2cncnc2C1)Nc1ccc(Cl)cn1,-14.12
13,COC(=O)[C@H](C)NC(=O)CSCc1nc2sc(C(C)C)cc2c(=O)[nH]1,57.77
14,Cc1nn(C)c(N(C)C)c1CNCC(O)c1ccccc1 (stereo not given),-2.094
15,CC(C)c1cc(C(=O)O)nc2[nH]c(=O)[nH]c(=O)c12,12.95
16,Cc1nc2ccc(C(=O)N3C[C@@H](O)[C@H](N4CCCC4)C3)cc2[nH]1,1.956
17,CC(C)(C)n1ncc(NCc2ccccc2)c(Cl)c1=O,-56.94
18,Cc1csc(CN2C[C@@H]3COC[C@]3(C(=O)NCc3ccco3)C2)n1,99.79
19,Cc1nn(C)c(Cl)c1C1CCCN1C(=O)c1cnc[nH]1 (stereo not given),8.572
20,Cc1cc(N2CCOCC2)ccc1NC(C)c1nc(C(C)(C)C)no1 (stereo not given),76.4
21,CSc1sc2c(O)cc(=O)[nH]c2c1C(N)=O,28.59
22,Cn1nnc(NCc2ccc(-c3ccc(Cl)cc3)o2)n1,60.16
23,Cn1ccnc1-c1ccc(NC[C@H]2CCc3ccccc3O2)nn1,35.04
24,Cc1[nH]ncc1CCCNC(=O)Nc1ccccc1,-14.63
25,N#Cc1cccnc1N1CCC(OCCc2ccccc2)CC1,33.41

row,SMILES,Percent Effect [%]
1,COc1ccc(C2(NCc3c(C)nc4c(C)cccn34)CCCC2)cc1.O=C(O)CC(O)(CC(=O)O)C(=O)O,60.04
2,CCc1nnc2n1CCN(Cc1nnc(-c3occc3C)o1)C2,-3.481
3,CCC(CN1CCCC1)NC(=O)C1(c2ccc(F)cc2)CC1 (stereo not given),38.36
4,C/N=C1/c2cc3cc(OC)ccc3n2CCN1Cc1ccccc1.Cl,57.78
5,CNC(=O)CNC(=O)c1ccc(-c2scnc2C)nc1,51.37
6,CC(=O)N1CCCN(C(=O)c2cnn(-c3ccccc3Cl)c2)CC1,-28.49
7,COc1cc2nc(NCc3cc(C)on3)nc(N)c2cc1OC,-7.413
8,COc1cccc(CC(C)NC(=O)NCCNC(C)=O)c1 (stereo not given),11.1
9,COc1cc(CCC(=O)N2CCC(c3cc4nccnc4[nH]3)CC2)on1,16.88
10,Br.COc1ccc(C(=O)CN(C2=NCCCCC2)c2ccccc2)cc1,15.77
11,O=C(C1CCOC1)N1C[C@@H]2CCN(C(=O)c3cscn3)[C@@H]2C1 (stereo not given in full),-35.62
12,Cc1c(CN2CCc3nc4sccc4c(=O)n3CC2)cnn1C.Cl,51.95
13,CNC(=O)CNCC1(O)CCCN(Cc2ccc(F)c(F)c2)C1=O (stereo not given),-12.88
14,COCCC(=O)Nc1ccnn1-c1ccccc1,-2.555
15,CC(C)OCCCNC(=O)CN1CCN(c2nccs2)CC1,4.56
16,COc1cccc(C2C3=C(COC3=O)Nc3[nH]nc(C)c32)c1O (stereo not given),-49.1
17,CC1c2ncc(COCC3CC3)n2CCN1C(=O)c1ccnn1C (stereo not given),18.95
18,Cc1nc(CN2CCO[C@@H]3CN(Cc4ccsc4)C[C@@H]3C2)cs1.O=C(O)C(F)(F)F.O=C(O)C(F)(F)F,22.49
19,Cc1cccc2nc(CNC(=O)N3CCC(N4CC=CC4)C3)cn12 (stereo not given),20.26
20,c1cc(CN2CCCN(c3ccc4cc[nH]c4n3)CC2)ccn1,-9.703
21,O=C(O)C(F)(F)F.O=C(O)C(F)(F)F.c1cc(CN2C[C@@H]3OCCN(CC4CC4)[C@@H]3C2)n[nH]1,4.885
22,O=S(=O)(c1ccccc1Cl)N1CCC2(CC1)OCCS2,36.27
23,O=S(=O)(NC1CCCCC12OCCO2)c1cc(F)cc(F)c1 (stereo not given),56.69
24,NC(=O)CN1CCC(c2csc(Nc3cnccn3)n2)CC1,53.63
25,Cc1ccc(S(=O)(=O)NC2=NCN(CCc3cccs3)CN2)cc1,-5.965
